The values that follow come from PubChem BioAssay (NCATS).

For test [1], the target named is Rap guanine nucleotide exchange factor 3 (Homo sapiens) (UniProt O95398). Description: Confirmatory qHTS for antagonist of cAMP-regulated guanine nucleotide exchange factor 3 (EPAC1) (AID 1645880). Note: nearly all actives have a fitted effect of over 55% in size. Note: potency is the fitted concentration of half-maximal effect. An outline of the steps:
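Released BODIPY-GDP fluoresces less than Rap1-bound BODIPY-GDP; the signal is followed at 480/540 nm at 5-min intervals over 30 min, after 5 min at room temperature. Reactions contain 100 nM EPAC1, 250 nM RAP1B-BODIPY-GDP and 50 uM GDP; results are normalized to ATA and DMSO.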
For orientation: qHTS replaces the single test concentration by a dilution series.

Test [2] has the same target. The test can be described thus: Confirmatory qHTS for agonist of cAMP-regulated guanine nucleotide exchange factor 3 (EPAC1) (AID 1645881).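 Note: EPAC1 catalysed release of BODIPY-GDP from Rap1B seen as fluorescence loss; 100% = effect of cAMP agonist control; nearly all actives have a fitted effect of over 75% in size.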
The target of test [3] is Rap guanine nucleotide exchange factor 4 (Homo sapiens) (UniProt Q8WZA2). Description: Confirmatory qHTS for agonist of cAMP-regulated guanine nucleotide exchange factor 4 (EPAC2) (AID 1645884).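 Note: nucleotide exchange releases bodipy-GDP from Rap1 and this lowers its fluorescence; % is set by controls: 0 for no effect and ±100 for the full control effect; nearly all actives have a fitted effect of over 65% in size.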
Sequence of Rap guanine nucleotide exchange factor 4 (Homo sapiens) (Q8WZA2 whole entry, looked up): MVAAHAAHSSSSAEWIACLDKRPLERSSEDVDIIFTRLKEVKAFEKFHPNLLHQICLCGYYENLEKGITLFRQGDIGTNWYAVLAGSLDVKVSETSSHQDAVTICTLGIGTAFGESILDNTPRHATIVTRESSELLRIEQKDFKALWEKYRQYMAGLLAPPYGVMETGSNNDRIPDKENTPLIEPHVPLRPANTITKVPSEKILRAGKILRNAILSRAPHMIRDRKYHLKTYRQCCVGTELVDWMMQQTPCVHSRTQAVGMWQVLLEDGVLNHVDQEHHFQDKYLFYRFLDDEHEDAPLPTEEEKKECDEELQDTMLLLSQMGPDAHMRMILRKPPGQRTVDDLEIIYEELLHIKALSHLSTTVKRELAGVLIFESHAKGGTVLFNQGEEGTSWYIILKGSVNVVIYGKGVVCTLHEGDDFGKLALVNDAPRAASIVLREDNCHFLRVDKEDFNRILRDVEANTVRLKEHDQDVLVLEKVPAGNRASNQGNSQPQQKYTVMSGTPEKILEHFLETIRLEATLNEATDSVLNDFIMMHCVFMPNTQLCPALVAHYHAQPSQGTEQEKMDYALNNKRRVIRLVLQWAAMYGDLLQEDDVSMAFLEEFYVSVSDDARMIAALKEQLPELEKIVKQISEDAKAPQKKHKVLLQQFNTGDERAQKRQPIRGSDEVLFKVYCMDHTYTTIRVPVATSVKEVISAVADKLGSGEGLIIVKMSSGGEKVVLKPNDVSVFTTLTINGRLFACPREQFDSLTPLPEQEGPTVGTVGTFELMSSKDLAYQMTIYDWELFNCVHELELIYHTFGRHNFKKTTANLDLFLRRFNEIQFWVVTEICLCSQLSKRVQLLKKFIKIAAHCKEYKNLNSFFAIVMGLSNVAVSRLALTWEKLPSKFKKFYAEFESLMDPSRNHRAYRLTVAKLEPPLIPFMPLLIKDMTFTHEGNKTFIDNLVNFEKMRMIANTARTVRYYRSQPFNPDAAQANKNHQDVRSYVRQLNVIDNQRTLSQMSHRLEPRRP
The target is the same in test [4]. The test can be described thus: Confirmatory qHTS for antagonist of cAMP-regulated guanine nucleotide exchange factor 4 (EPAC2) (AID 1645885). For activity change, negative = inhibition: % is set by controls: 0 for no effect and ±100 for the full control effect. Note: nearly all actives have a fitted effect of over 25% in size. Note: potency is the fitted concentration of half-maximal effect.
Test [5] addresses Rap guanine nucleotide exchange factor 3 (Homo sapiens) (UniProt O95398). The test can be described thus: Counterscreen qHTS for antagonist of cAMP-regulated guanine nucleotide exchange factor 3 (EPAC1) (AID 1645888). Note: % of control where 0% means no effect. A digest of the protocol:
(§1)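 Rap1B-BODIPY-GDP 250 nM + GDP 50 uM; cpds 7-pt, final 9.74 nM–152 uM (activator mode) or from 7.32 nM upwards (inhibitor mode); RT; FI 480/540 nm at 5 and 30 min, then ± cAMP, reread.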

Test [6] has the same target. The test can be described thus: Counterscreen qHTS for agonist of cAMP-regulated guanine nucleotide exchange factor 3 (EPAC1) (AID 1645889). Note: % of control where 0% means no effect; nearly all actives have a fitted effect of over 40% in size. An outline of the steps:
as §1
Background: A counterscreen serves to expose hits that act by an unwanted route or on another target.

Molecules are shown by their SMILES. Inconclusive results are not listed. Values without a mark were called inactive. Activity calls are given as the source filed them. Calls come from the whole dose curve; as a rule, active = well fitted curve in the direction sought with a large enough effect; inconclusive = small, poorly fitted or top-dose-only effect, or another doubt; inactive = no such curve, though single readings can be large; an effect the other way counts as inactive or inconclusive.

Sequence of Rap guanine nucleotide exchange factor 3 (Homo sapiens) (O95398 whole entry, looked up): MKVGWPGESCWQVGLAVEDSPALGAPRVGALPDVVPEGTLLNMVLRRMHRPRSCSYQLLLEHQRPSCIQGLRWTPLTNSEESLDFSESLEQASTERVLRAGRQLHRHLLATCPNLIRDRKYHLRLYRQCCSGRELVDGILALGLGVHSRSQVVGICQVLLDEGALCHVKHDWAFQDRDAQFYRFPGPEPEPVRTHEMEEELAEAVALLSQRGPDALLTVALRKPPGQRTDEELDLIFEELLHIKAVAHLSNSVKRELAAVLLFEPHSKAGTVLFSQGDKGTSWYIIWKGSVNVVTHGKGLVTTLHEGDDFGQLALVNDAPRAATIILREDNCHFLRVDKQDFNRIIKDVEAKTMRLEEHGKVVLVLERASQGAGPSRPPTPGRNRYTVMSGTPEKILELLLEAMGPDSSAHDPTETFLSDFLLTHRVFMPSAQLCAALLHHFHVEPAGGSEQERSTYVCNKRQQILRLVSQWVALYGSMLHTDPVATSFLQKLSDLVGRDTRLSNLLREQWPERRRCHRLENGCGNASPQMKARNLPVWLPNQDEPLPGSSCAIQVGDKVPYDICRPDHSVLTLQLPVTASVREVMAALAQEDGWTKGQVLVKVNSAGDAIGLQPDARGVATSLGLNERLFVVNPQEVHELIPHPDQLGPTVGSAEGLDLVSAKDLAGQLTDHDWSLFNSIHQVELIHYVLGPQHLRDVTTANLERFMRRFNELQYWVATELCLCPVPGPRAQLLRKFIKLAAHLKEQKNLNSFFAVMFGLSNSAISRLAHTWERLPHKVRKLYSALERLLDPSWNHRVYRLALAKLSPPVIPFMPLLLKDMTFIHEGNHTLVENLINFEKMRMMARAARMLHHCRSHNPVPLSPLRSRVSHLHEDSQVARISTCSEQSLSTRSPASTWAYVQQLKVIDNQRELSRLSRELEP

As to `Cc1cc(C)n2[nH]c(=O)c(N=Nc3ccc(S(N)(=O)=O)cc3)c2n1`, the Potency result in test [1], in test [2], in test [3], in test [5] and in test [6] was “inactive” in each case. Moreover, the Potency in test [4] is 84.9 µM (active).

As to `CC(OC(=O)CNC(=O)COc1ccccc1)C(=O)N(C)Cc1ccccc1` (stereo not given), the Potency entry in test [1], in test [2] and in test [4] was “inactive” throughout. Further, the activation is 1.04% [at 17.1 µM, percent relative to cAMP agonist control] in test [3] and -1.24% [at 30.8 µM] in test [6]. Moreover, in test [5], the activity change, negative = inhibition was -17.7% [at 30.8 µM].

With `O=C(COC(=O)c1c2c(nc3ccccc13)/C(=C/c1ccco1)CC2)NC1CCCC1`, the Potency in test [1] is 30.1 µM (active). Also, the Potency entry in test [2], in test [3], in test [4], in test [5] and in test [6] was “inactive” throughout.

On to `Cc1ccc2[nH]cc(C(c3ccccc3)c3ccc(C)s3)c2c1` (stereo not given), for which the Potency result in test [1], in test [2], in test [3], in test [4], in test [5] and in test [6] was “inactive” throughout.

With `CCc1cccc2sc(NC(=O)c3ccc(N4C(=O)CCC4=O)cc3)nc12`, the Potency entry in test [1], in test [2], in test [3], in test [4], in test [5] and in test [6] was “inactive” throughout.

As for `CCC(C)NC(=O)Cn1c(=O)n(CCCCCC(=O)Nc2ccccc2)c(=O)c2sccc21` (stereo not given), the Potency result in test [1], in test [2], in test [3], in test [4], in test [5] and in test [6] was “inactive” each time.

Turning to `COc1ccc(C/C(C)=N/NC(=O)c2cccnc2)cc1`, the Potency result in test [1], in test [2] and in test [4] was “inactive” each time. The activation was -0.201% [at 17.1 µM, percent relative to cAMP agonist control] in test [3] and 7.53% [at 30.8 µM] in test [6]. In addition, in test [5], the activity change, negative = inhibition was -16% [at 30.8 µM].

As to `N#Cc1c(-c2ccccc2)nc(SCc2cccc(C(F)(F)F)c2)[nH]c1=O`, the Potency was 26.9 µM (active) in test [1] and 75.7 µM (active) in test [4]. The Potency result in test [2], in test [3], in test [5] and in test [6] was “inactive” each time.

Regarding `O=C(Nc1cc(-c2ccccc2)sc1C(=O)O)c1cccc(F)c1`, the Potency in test [1] was 47.8 µM (active). In addition, the Potency entry in test [2], in test [3], in test [4], in test [5] and in test [6] was “inactive” each time.

With `Oc1ccc(NCc2cccs2)cc1`, the Potency result in test [1], in test [2] and in test [4] was “inactive” in each case. Besides, the activation is 14.6% [at 17.1 µM, percent relative to cAMP agonist control] in test [3] and 21.5% [at 30.8 µM] in test [6]. Besides, the activity change, negative = inhibition in test [5] is 0.945% [at 30.8 µM].

In the case of `COCCOC(=O)C(C#N)c1nc2ccccc2nc1N1CCN(Cc2ccccc2)CC1` (stereo not given), the Potency entry in test [1], in test [2] and in test [4] was “inactive” throughout. For the same molecule, the activation is 10.5% [at 17.1 µM, percent relative to cAMP agonist control] in test [3] and 38.2% [at 30.8 µM] in test [6]. For the same molecule, the activity change, negative = inhibition in test [5] is 4.89% [at 30.8 µM].

Take `CN(Cc1ccccc1)S(=O)(=O)c1ccc(Cl)c(C(=O)NCc2ccncc2)c1`: the Potency result in test [1], in test [2], in test [3], in test [4], in test [5] and in test [6] was “inactive” throughout.

In the case of `COC(=O)C1=CN(c2ccc(F)cc2)C(N)=C(C#N)C1c1cccc(OC)c1OC` (stereo not given), the Potency result in test [1], in test [2] and in test [4] was “inactive” in each case. Further, the activation in test [3] is 4.9% [at 17.1 µM, percent relative to cAMP agonist control]; in test [6], 17% [at 30.8 µM]. Besides, the activity change, negative = inhibition in test [5] was -6.52% [at 30.8 µM].

Turning to `COc1ccccc1Cn1c(=O)oc2ccc(C)cc21`, the Potency entry in test [1], in test [2], in test [3], in test [4], in test [5] and in test [6] was “inactive” in each case.

For `COc1cc(/C=C2\SC(=O)N(CC(=O)Nc3cccc(C)c3)C2=O)cc([N+](=O)[O-])c1O`, the Potency in test [1] is 19 µM (active); in test [4], 47.8 µM (active). Besides, the Potency entry in test [2], in test [3], in test [5] and in test [6] was “inactive” each time.

For the molecule `CC(C)N(Cc1cn(C)nc1-c1cccc(Cl)c1)Cc1nccn1C`, the Potency entry in test [1], in test [2] and in test [4] was “inactive” in each case. The activation in test [3] was 1.24% [at 17.1 µM, percent relative to cAMP agonist control]; in test [6] it was 15% [at 30.8 µM]. Moreover, the activity change, negative = inhibition in test [5] was -5.68% [at 30.8 µM].

For the molecule `CC1=NN(c2nc(-c3ccc(Cl)cc3)cs2)C(=O)C1`, the Potency in test [1] was 25.1 µM (active). Moreover, the Potency entry in test [2] and in test [4] was “inactive” throughout. Also, the activation is 4.56% [at 17.1 µM, percent relative to cAMP agonist control] in test [3] and 11% [at 30.8 µM] in test [6]. For the same molecule, the activity change, negative = inhibition in test [5] is -0.482% [at 30.8 µM].

Consider `O=c1ccc(-c2ccccc2)nn1Cc1c(F)cccc1Cl`, for which the Potency entry in test [1], in test [2], in test [3], in test [4], in test [5] and in test [6] was “inactive” in each case.

As to `COc1cccc(OCCOc2ccc(/C=C3\C(=N)N4N=C(S(C)(=O)=O)SC4=NC3=O)cc2OC)c1`, the Potency in test [1] is 37.9 µM (active). Besides, the Potency result in test [2], in test [3], in test [4], in test [5] and in test [6] was “inactive” each time.

Turning to `O=C(Nc1nncs1)c1ccccc1NS(=O)(=O)c1cccs1`, the Potency entry in test [1], in test [2], in test [3], in test [4], in test [5] and in test [6] was “inactive” throughout.
